Compounds with a hit are over-represented: about 12% of the library has one in this group of screens.
G9a block: qHTS Assay for Inhibitors of Histone Lysine Methyltransferase G9a. 350,000 tested, 8.8% active. AID 504332, 2011. G9a H3K9 monomethylation, AlphaScreen, 2 h. Potency, µM (series often up to 102 µM), for the others: at the top dose activity, negative = inhibition, actives largely listed as inhibitors. Histone-lysine N-methyltransferase EHMT2 (Homo sapiens), Q96KQ7; also: potency is read from the fitted curve at half-maximal effect; % is scaled to controls: 0 for no effect and ±100 for the full control effect; nearly all actives have a fitted effect of over 75% in size
Target sequence (Q96KQ7 913-1193 limits assumed): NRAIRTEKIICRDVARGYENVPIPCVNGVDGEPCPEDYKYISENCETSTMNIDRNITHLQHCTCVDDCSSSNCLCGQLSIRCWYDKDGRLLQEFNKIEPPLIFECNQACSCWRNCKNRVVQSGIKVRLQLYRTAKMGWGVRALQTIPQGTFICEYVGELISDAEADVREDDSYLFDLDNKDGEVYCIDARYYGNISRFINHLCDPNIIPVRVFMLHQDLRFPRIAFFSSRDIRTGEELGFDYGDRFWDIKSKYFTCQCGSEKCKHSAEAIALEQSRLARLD
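Using a bead-based AlphaScreen, monomethylated H3K9 product from 2 h room-temperature reactions (G9a 20 nM, peptide 500 nM, SAM 20 uM) was detected with 0.5 ug/mL rabbit anti-H3K9me1 antibody.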
PI5P4K alpha inh: qHTS for Inhibitors of phosphatidylinositol 5-phosphate 4-kinase (PI5P4K); PI5P4Kalpha enzyme, ADP-Glo luminescence, 60 min; stronger effect = lower value; 330,000 tested, 1.2% active; Phosphatidylinositol 5-phosphate 4-kinase type-2 alpha (Homo sapiens), P48426; AID 652105, 2013; max response, %; active = max response of -50% or lower; inconclusive = between -30% and -50%; inactive = -30% or higher; also: value at the top dose of about 77 µM; % is scaled to controls: 0 for no effect and ±100 for the full control effect
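qHTS, 1536-well: enzyme/substrate mix, compound by pin tool, 5 microM ATP final; RT 60 min; ADP-Glo reagents 1 (45 min) then 2 (30 min); luminescence.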
HP1b binding inh: HTS for Inhibitors of HP1-beta Chromodomain Interactions with Methylated Histone Tails; Chromobox protein homolog 1 (Homo sapiens), P83916; AlphaScreen HP1-beta / biotin-H3K9me3 peptide binding; Potency, µM (highest dose often 114 µM), inactives show top-dose activity change, negative = inhibition, hits mostly inhibitors; 390,000 tested, 0.56% active; also: potency is read from the fitted curve at half-maximal effect; nearly all actives have a fitted effect of over 70% in size
Target sequence (P83916 whole entry, looked up): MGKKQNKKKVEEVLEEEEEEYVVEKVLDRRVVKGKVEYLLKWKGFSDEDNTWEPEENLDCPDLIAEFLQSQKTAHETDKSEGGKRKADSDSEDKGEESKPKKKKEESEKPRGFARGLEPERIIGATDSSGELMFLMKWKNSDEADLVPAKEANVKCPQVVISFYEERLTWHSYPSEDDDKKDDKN
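Compound inhibition of the preformed complex between 50 nM HP1-beta and 50 nM biotinylated H3K9me3 peptide was read by AlphaScreen. Buffer was PBS pH 7.4 with 0.01% Tween-20. Incubations ran 30 min at room temperature, with 10 ug/mL donor/acceptor beads.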
BAZ2B inh: qHTS Assay for Inhibitors of BAZ2B. AlphaScreen BAZ2B-H3K14Ac peptide displacement. 360,000 tested, 4.4% active. Bromodomain adjacent to zinc finger domain protein 2B (Homo sapiens), Q9UIF8. AID 504333, 2011. Potency, µM (series often up to 114 µM), inactives show at the highest dose activity change, negative = inhibition, actives largely listed as inhibitors; also: potency is read from the fitted curve at half-maximal effect; % is scaled to controls: 0 for no effect and ±100 for the full control effect; nearly all actives have a fitted effect of over 60% in size
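BAZ2B (50 nM) with biotin-H3(5-23)K14Ac peptide (50 nM) in PBS pH 7.4, 0.01% Tween-20, preformed 30 min, then compound 30 min at room temperature; top concentration 110uM. AlphaScreen streptavidin donor/nickel chelate acceptor beads (10 ug/mL final), 20 min dark, signal read.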
JMJD2A Tudor: qHTS Assay for Inhibitors of JMJD2A-Tudor Domain; Potency, µM (highest dose often 114 µM), for inactives: at the highest dose activity change, negative = inhibition, actives largely listed as inhibitors; AlphaScreen JMJD2A-Tudor / H3K4me3 peptide binding; Lysine-specific demethylase 4A (Homo sapiens), O75164; 390,000 tested, 4.4% active; also: potency is read from the fitted curve at half-maximal effect; % is scaled to controls: 0 for no effect and ±100 for the full control effect; nearly all actives have a fitted effect of over 50% in size
PLK1 PBD inh: qHTS for Inhibitors of PLK1-PDB (polo-like kinase 1 - polo-box domain): Primary Screen; Serine/threonine-protein kinase PLK1 (Homo sapiens), P53350; Plk1 PBD binding of FITC phosphopeptide, fluorescence polarization; Potency, µM, for the others: max response, negative = inhibition, most hits filed as inhibitors; 360,000 tested, 2.8% active; AID 720504, 2013; also: potency is read from the fitted curve at half-maximal effect; series mostly up to about 57 µM; % is scaled to controls: 0 for no effect and ±100 for the full control effect; nearly all actives have a fitted effect of over 65% in size
* marks the source's active call; other numbers are inactive results; [ ] = remark or other dose. Unless noted, calls follow the shape of the dose curve; as a rule, active = well fitted curve in the direction sought with a large enough effect; inconclusive = small, poorly fitted or top-dose-only effect, or another doubt; inactive = no such curve, though single readings can be large; an effect the other way counts as inactive or inconclusive.

What do the screens show for `Cc1cc(C(=O)NP(=O)(N2CCOCC2)N2CCOCC2)c(C)n1-c1ccc(Br)cc1`?
G9a block: 50µM*; PI5P4K alpha inh: -5; HP1b binding inh: -1%; BAZ2B inh: inconclusive; JMJD2A Tudor: -29%; PLK1 PBD inh: -8%

Results for c1ccc(CNc2nc(-c3cccnc3)cs2)cc1 ?
G9a block: 50µM*; PI5P4K alpha inh: 0; HP1b binding inh: 17%; BAZ2B inh: inconclusive; JMJD2A Tudor: inconclusive; PLK1 PBD inh: -10%

How did COC(=O)C(Cc1ccc(O)cc1)NC(=O)C1CCN(S(=O)(=O)c2ccc(C)cc2)CC1 (stereo unspecified) do in these assays?
G9a block: 14%; PI5P4K alpha inh: -2; HP1b binding inh: 20%; BAZ2B inh: 3%; JMJD2A Tudor: -2%; PLK1 PBD inh: 1%

How did Cc1ccc(C(=O)n2nc(C)c(S(=O)(=O)N3CCCCCC3)c2C)cc1C do in these assays?
G9a block: 35%[59 µM]; HP1b binding inh: 49%[57 µM]; BAZ2B inh: 60%; JMJD2A Tudor: 35%

Results for O=C(NCCCN1CCOCC1)c1cccc(S(=O)(=O)N2CCN(c3ccccc3)CC2)c1 ?
G9a block: -40%; PI5P4K alpha inh: 7; HP1b binding inh: 8%; BAZ2B inh: 4%; JMJD2A Tudor: -19%; PLK1 PBD inh: -6%

Results for CCc1ccc(N=C2NC(=O)CS2)cc1 ?
G9a block: 15%[0.501 µM]; PI5P4K alpha inh: -1; HP1b binding inh: 21%; BAZ2B inh: -5%; JMJD2A Tudor: -1%; PLK1 PBD inh: 5%

How did CCN(CC)CCN(C(=O)c1ccc(N2C(=O)CCC2=O)cc1)c1nc2cc3c(cc2s1)OCCO3 do in these assays?
G9a block: 50µM*; PI5P4K alpha inh: -7; HP1b binding inh: 13%[57 µM]; JMJD2A Tudor: -32%; PLK1 PBD inh: -7%

How did CCn1c(-c2cc(Cl)ccc2OC)n[nH]c1=S do in these assays?
G9a block: 5.6µM*; PI5P4K alpha inh: -12; HP1b binding inh: 20%; BAZ2B inh: 0%; JMJD2A Tudor: 7.1µM*; PLK1 PBD inh: -7%

How did CCCN1C(=O)N(c2cccc(C)c2)C(C)(O)CC1(C)C (stereo unspecified) do in these assays?
PI5P4K alpha inh: 9; HP1b binding inh: 51%; BAZ2B inh: 7%; JMJD2A Tudor: -9%; PLK1 PBD inh: 4%

How did CCN(CC)CCN(C(=O)c1cccc(N2C(=O)CCC2=O)c1)c1nc2cc3c(cc2s1)OCO3 do in these assays?
G9a block: 50µM*; PI5P4K alpha inh: -4; HP1b binding inh: 26%; JMJD2A Tudor: -19%; PLK1 PBD inh: -10%

How did CN1CCc2cc(O)c(O)cc2C(c2ccccc2)C1 (stereo unspecified) do in these assays?
G9a block: 11µM*; PI5P4K alpha inh: -1; HP1b binding inh: -5%; BAZ2B inh: -22%; JMJD2A Tudor: -24%; PLK1 PBD inh: -5%

Results for COc1ccc(C(=O)Oc2ccc(C(=S)N3CCOCC3)cc2)cc1 ?
PI5P4K alpha inh: -17; HP1b binding inh: inconclusive; BAZ2B inh: -35%; JMJD2A Tudor: inconclusive; PLK1 PBD inh: 11µM*

What do the screens show for `CC1=C(C(=O)Nc2cc(C)cc(C)c2)C2(CCCCC2)OC1=O`?
G9a block: -20%[59 µM]; HP1b binding inh: 16%; BAZ2B inh: -5%; JMJD2A Tudor: -6%

How did CCC1=NN2C(=N)/C(=C\c3cccn3-c3ccc(Cl)cc3)C(=O)N=C2S1 do in these assays?
G9a block: -9%[59 µM]; PI5P4K alpha inh: -6; HP1b binding inh: -4%; BAZ2B inh: inconclusive; JMJD2A Tudor: -36%; PLK1 PBD inh: inconclusive
